Results taken from PubChem BioAssay.
Activity calls are given as the source filed them.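 The calls were made as follows, unless noted: active = compounds lowering colon cancer cell viability after pretreatment blocking the GSK3B kinase; inactive = the rest.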

How the values were obtained:
[1] = Wnt pathway potentiators raising nuclear beta-catenin – imaging, WNT3A-conditioned medium, mouse C2C12, NPC library, primary screen (AID 1117326; in the data active = nuclear beta-catenin stimulation mostly above about 4.2%, no sharp cut-off; inactive = mostly below about 10%; also: reference of the scale not given here); conditions: stronger effect = higher value
[2] = stimulators of insulin release from INS-1E, primary screen, cell-based, 5 mM glucose, NPC library (AID 1117329;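 active = compound raises insulin release from rat beta cells at 5 mM glucose, no numeric limit stated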; also: reference of the scale not given here); conditions: rat INS-1E insulin secretion, at 10 µM, stronger effect = higher value
[3] = growth inhibition of GSK3B-pretreated HCT116 cells – cell-based, CellTiter-Glo, 0.2 to 20 µM (AID 1117336); conditions: HCT116 viability after GSK3B inhibitor, at 20 µM, stronger effect = higher value
[4] = inhibition of endothelial tube formation, primary screen, imaging, VEGF stimulated, CD31 staining, tube area, NPC library (AID 1117340;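 active = compound that reduces growth-factor-driven endothelial tube area in a mixed cell culture, no cutoff stated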); conditions: VEGF-stimulated ADSC/ECFC co-culture, at 10 µM, stronger effect = higher value
[5] = GLP1 release stimulators, primary, NCI-H716, NPC library (AID 1117341;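 active = compound raises GLP1 secretion from the human gut endocrine cells, with no numeric limit stated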; also: reference of the scale not given here); conditions: NCI-H716 cells, at 10 µM, stronger effect = higher value
[6] = HCT116 colon cancer cell growth inhibition, primary screen, CellTiter-Glo luminescence, NPC library (AID 1117342;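 active = compounds that lower survival of HCT116 colon cancer cells in the luminescence readout, no numeric limit stated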); conditions: at 20 µM (top of the series)
[7] = reduced SW480 viability measured with CellTiter-Glo, NPC library, primary (AID 1117343;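 active = compounds that lower viability of the colon cancer cells in the luminescence readout, with no numeric limit stated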); conditions: CellTiter-Glo luminescence; at 20 µM (top of the series)
[8] = NPC library primary testing for decreased DLD-1 cell viability via CellTiter-Glo (AID 1117346;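 active = compounds that lower survival of DLD-1 colon cancer cells in the luminescence readout, no cutoff given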); conditions: DLD-1 viability, CellTiter-Glo luminescence; at 20 µM (top of the series)

| Compound | nuclear beta-catenin stimulation ([1]; at 10 µM) | nuclear beta-catenin stimulation ([1]; stimulation, at 2 µM) | insulin secretion stimulation [2] | viability decrease [3] | tube area decrease [4] | GLP1 secretion stimulation [5] | inhibition of viability [6] | viability decrease (inhibition) [7] | viability decrease (inhibition) [8] |
| --- | --- | --- | --- | --- | --- | --- | --- | --- | --- |
| CN1CCC(N(Cc2ccccc2)c2ccccc2)CC1 | 0.1% (inactive) | -3% | 14.1% (inactive) | 24.8% (inactive) | -0.1% (inactive) | 14.3% (inactive) | 41.7% (inactive) | 48.7% (inactive) | 23.2% (inactive) |
| C[C@]12Cc3nonc3C[C@@H]1CC[C@@H]1[C@@H]2CC[C@@]2(C)[C@H]1CC[C@]2(C)O | 2.5% (inactive) | 0.4% | -2.4% (inactive) | 38.9% (inactive) | 1.9% (inactive) | 3.3% (inactive) | 1.5% (inactive) | 118% (active) | 61% (active) |
| O=C1c2ccccc2C(=O)C1C(=O)C(c1ccccc1)c1ccccc1 | 0.3% (inactive) | -0.1% | -2.2% (inactive) | 91.3% (active) | 78.8% (active) | -5% (inactive) | 44.8% (inactive) | 120% (active) | 99.3% (active) |
| CCC(C)(C)c1ccc(O)cc1 | 0.6% (inactive) | -0.2% | -1% (inactive) | -20.2% (inactive) | 9.4% (inactive) | 6.1% (inactive) | 0.6% (inactive) | -13% (inactive) | -2.4% (inactive) |
| ClCCCN1CCN(c2cccc(Cl)c2)CC1 | -0.9% (inactive) | -2.6% | 1.1% (inactive) | 15% (inactive) | -11.1% (inactive) | 1.5% (inactive) | 42.8% (inactive) | 26.2% (inactive) | 50.1% (active) |
| O=C(CCCCl)c1ccc(F)cc1 | -0.1% (inactive) | -0.7% | -0.9% (inactive) | -6.5% (inactive) | -3.6% (inactive) | 0.1% (inactive) | 3.2% (inactive) | -14.9% (inactive) | 5.8% (inactive) |
| CCN(CC)N(O)N=O | -1.2% (inactive) | 0.7% | -0.3% (inactive) | 2.3% (inactive) | -3.9% (inactive) | -1.7% (inactive) | -0.1% (inactive) | -1.2% (inactive) | -7.7% (inactive) |
| COc1cccc(C(=O)CCN[C@@H](C)[C@H](O)c2ccccc2)c1 | 20.8% (inactive) | -0.6% | 8.8% (inactive) | -1.3% (inactive) | 42% (active) | 0.7% (inactive) | 2.3% (inactive) | 91.6% (active) | 75.9% (active) |
| CCC1(c2ccccc2)CCC(=O)NC1=O (centres undefined) | 0.3% (inactive) | 0.1% | -2.9% (inactive) | -12.8% (inactive) | -0.6% (inactive) | 2.8% (inactive) | -2.8% (inactive) | 49.4% (inactive) | 6.55% (inactive) |
| CC(C)NC(C)C | 14.9% (inactive) | 5.2% | 4.3% (inactive) | -0.3% (inactive) | -6.3% (inactive) | -0.1% (inactive) | 1.1% (inactive) | 2.1% (inactive) | 0.4% (inactive) |
| CC(Cc1ccccc1)NCc1ccccc1Cl (centres undefined) | 0.1% (inactive) | 0% | 10.2% (inactive) | 26.5% (inactive) | -19.5% (inactive) | 2.3% (inactive) | 21.9% (inactive) | 51.1% (active) | 22.6% (inactive) |
| Nc1ccc(Cl)cc1C(=O)c1ccccc1F | 2.3% (inactive) | 4.2% | 5% (inactive) | 23.5% (inactive) | 25.4% (inactive) | 21.1% (active) | 44.6% (inactive) | 61.9% (active) | 12.8% (inactive) |
| CCOP(=S)(OCC)O/N=C(\C#N)c1ccccc1 | -0.3% (inactive) | 0.3% | -1.4% (inactive) | -25.2% (inactive) | -2.3% (inactive) | -1.1% (inactive) | 0.2% (inactive) | 36.2% (inactive) | -6.4% (inactive) |
| CC[N+]1(CC)CCC(OC(=O)C(O)(c2ccccc2)c2ccccc2)C1 (centres undefined) | -0.2% (inactive) | -1.8% | 3.25% (inactive) | 4.8% (inactive) | 1.2% (inactive) | 2.4% (inactive) | 4.2% (inactive) | -12.8% (inactive) | -6.4% (inactive) |
| O=C(N[C@H]1N=C(c2ccccc2F)c2cccc3c2N(CC3)C1=O)c1cc2ccccc2[nH]1 | 1.3% (inactive) | 1.4% | 3.5% (inactive) | 44.4% (inactive) | 8.5% (inactive) | 1.8% (inactive) | 54.9% (active) | 56.9% (active) | 29.7% (inactive) |
| CCN(CC)Cc1nccn1-c1ccc([N+](=O)[O-])cc1C(=O)c1ccccc1Cl | -1.2% (inactive) | -0.2% | 7.4% (inactive) | -3% (inactive) | 2.7% (inactive) | -0.3% (inactive) | 28.5% (inactive) | 39.7% (inactive) | 0% (inactive) |
| COP(=S)(OC)SCN1C(=O)c2ccccc2C1=O | 0.4% (inactive) | 1.1% | -0.9% (inactive) | -8.95% (inactive) | 1.5% (inactive) | 0% (inactive) | -8.5% (inactive) | 6.9% (inactive) | 24.4% (inactive) |
| CCOC(=O)C(c1c(O)c2ccccc2oc1=O)c1c(O)c2ccccc2oc1=O | -0.3% (inactive) | -0.6% | -0.8% (inactive) | 13% (inactive) | -8.4% (inactive) | -0.8% (inactive) | 5.5% (inactive) | -18.7% (inactive) | 3.4% (inactive) |
| CCOC(=O)NC(C)(C)Cc1ccc(Cl)cc1 | 7.3% (inactive) | -2.9% | 2.1% (inactive) | 13.6% (inactive) | 65.4% (active) | -1.8% (inactive) | 61.4% (active) | 31.1% (inactive) | 3.85% (inactive) |
| CN1C(=O)NC(=O)C(C)(C2=CCCCC2)C1=O (centres undefined) | 1.5% (inactive) | 0.7% | -0.5% (inactive) | -11.4% (inactive) | 0.1% (inactive) | 0.1% (inactive) | -2.4% (inactive) | 18.4% (inactive) | -1.75% (inactive) |
| CC(C)=CC1C(C(=O)OCN2C(=O)C3=C(CCCC3)C2=O)C1(C)C (centres undefined) | 2.5% (inactive) | 0.7% | -1.8% (inactive) | 34.8% (inactive) | 16% (inactive) | -0.5% (inactive) | 38.2% (inactive) | 63% (active) | 5% (inactive) |
